The list is not random: actives were taken first. Their share in the collection is about 1.1%.
LANA-H2B inh: blocks KSHV LANA binding to histone H2A/H2B. Q9QR71. cell-free LANA-H2A/H2B peptide, fluorescence polarization. inhibition, % (test concentration not listed). 320,000 tested, 0.6% active. AID 2629; in the data active = inhibition mostly above about 10%, no sharp cut-off; inactive = mostly below about 6.7%
HDAC3 inhib: blocks human histone deacetylase 3 | inhibition, % at 8.3 µM | 320,000 tested, 0.15% active | recombinant HDAC3, fluorogenic peptide/trypsin coupled, fluorescence | O15379 | AID 2718; in the data active = inhibition above about 26%, passing the limit was not always enough
Target sequence (O15379 whole entry, looked up): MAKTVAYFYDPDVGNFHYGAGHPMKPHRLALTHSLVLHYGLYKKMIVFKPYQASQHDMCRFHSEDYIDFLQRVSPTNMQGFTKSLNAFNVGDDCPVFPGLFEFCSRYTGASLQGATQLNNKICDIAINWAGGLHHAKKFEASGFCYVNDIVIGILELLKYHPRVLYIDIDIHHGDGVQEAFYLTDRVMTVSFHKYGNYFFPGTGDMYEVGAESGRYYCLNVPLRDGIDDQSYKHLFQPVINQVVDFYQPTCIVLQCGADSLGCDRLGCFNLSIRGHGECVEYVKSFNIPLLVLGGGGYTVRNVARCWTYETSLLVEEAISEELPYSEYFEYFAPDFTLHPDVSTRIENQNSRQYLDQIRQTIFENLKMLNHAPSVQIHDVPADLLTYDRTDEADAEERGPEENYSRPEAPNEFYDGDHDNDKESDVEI
IDE inh: inhibits human insulin-degrading enzyme in HEK cells | P14735 | FAbetaB cleavage, fluorescence polarization | inhibition, % at 5.59 µM | AID 434962 | 320,000 tested, 0.41% active;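 active = percent inhibition above the average of all tested compounds plus 3 SD, set per screening campaign, cut at about 16% in these data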;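 note: IDE supplied by intact live HEK cells; FP after avidin binding of uncleaved biotin substrate so inhibition keeps polarization high; 0% = DMSO wells and 100% = 60 µM reference IDE inhibitor Ii1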
IDE cell activ: boosts human insulin-degrading enzyme activity in HEK cells; AID 493087; 340,000 tested, 0.073% active; P14735; FAbeta-B cleavage, fluorescence polarization; 0% vehicle, 100% cell-free pure enzyme wells; activation, % at 5.96 µM;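 active = activation above the mean of all tested compounds plus 3 SD, set per screening campaign, cut at about 17% in these data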
Starred values were filed as active, the others as inactive; / = no result given; ! = repeats disagree.

SMILES	LANA-H2B inh	HDAC3 inhib	IDE inh	IDE cell activ
COc1ccc(NC(=S)N2CCNC(=O)C2CC(=O)Nc2cccc(Cl)c2C)cc1 (stereo not drawn)	6	-4	3	5
CCCCN(C(=O)C(C)N1C(=O)c2ccccc2C1=O)c1c(N)n(CC(C)C)c(=O)[nH]c1=O (stereo not drawn)	14*	1	-2	-1
O=C1C=C(c2cc3ccccc3s2)C[C@@H](c2ccc(Cl)cc2)C1	4	-3	1	-1
CC1(C)N=C(N)NC(Nc2ccccc2)=N1	2	5	1	3
CN1[C@@H]2CC(OC(=O)[C@H](CO)c3ccccc3)C[C@H]1[C@@H]1O[C@@H]12 (stereo partly drawn)	27*!	1	4	4
CCCN(CC(=O)Nc1ccccc1C)C(=O)c1ccc(S(=O)(=O)N2CCCCCC2)cc1	5	3	-1	1
O=C(CNC(=O)c1cccc(F)c1)N/N=C/c1ccc([N+](=O)[O-])s1	14*	10	3	4
CCOc1ccc(OCCCC(=O)NCCc2ccc(OC)cc2)cc1	11*	-10	-2	-2
O=C1CSc2ccc(S(=O)(=O)CCC(=O)NC3CCCCC3)cc2N1	-1	-1	3	3
O=C(OCCN1C(=O)c2ccccc2C1=O)c1cc(S(=O)(=O)N2CCOCC2)ccc1Cl	0	17	2	2
CCCCCCCCCC[N+](C)(C)CC/C=C1/c2ccccc2Sc2ccc(Cl)cc21	-4	35*	-13	11
O=C1CCCC(O)=C1C=Nc1ccc(O)cc1	17*	5	2	1
CCc1ccc(OCC(=O)Nc2ccc(S(=O)(=O)N3CCCC3)cc2)c(Br)c1	3	-1	7	-13
CC(C(=O)Nc1ccc(S(=O)(=O)N2CCCCC2)cc1)N1CCN(c2ccccn2)CC1 (stereo not drawn)	138*	5	2	/
Cc1ccc(NC(=O)C(C)OC(=O)COc2cccc(C(F)(F)F)c2)cc1 (stereo not drawn)	19*	1	-1	3
COCCCNC(=S)N1CCC(NC(=O)c2ccco2)CC1	0	3	-3	3
Cc1ccsc1C1C=C(c2cccc(Br)c2)Nc2ncnn21 (stereo not drawn)	10	-7	25*	-34
Cc1ccsc1/C=C(\C(=O)c1ccc(OC(C)C)cc1)c1nc2ccccc2o1	11*	-8	2	2
C=Cc1ccc(CSc2cc(C)nc3nc(C)nn23)cc1	0	31*	4	-4
CCN(CC)CCCN(C(=O)c1cccc(C)c1)c1nc(-c2ccc(OC)cc2)cs1	4	5	-3	-1
O=c1oc(-c2ccccc2Br)nc2ccccc12	-5	44*	3	0
O=C(CC1OC(=O)c2ccccc21)Nc1ccc(Cl)c(S(=O)(=O)N2CCCCC2)c1 (stereo not drawn)	1	5	2	0
C/C=C(\C)CN1CCC(n2nccc2NC(=O)c2ccc3c(c2)OCO3)CC1	75*	4	-3	9
COc1ccc(CNC(=O)COC(=O)CCn2c(C)csc2=O)cc1OC	3	-1	-2	-3
